A short description of assay [1]: anti-His antibody binders, primary screen, artefact control for SMM control protein annotation, biochemical, small-molecule microarray, 635 nm fluorescence (AID 1128).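 Note: score merges feature fluorescence with signal-to-noise for each printed compound spot.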 To be noted: anti-His Alexa647 antibody binding, higher = more signal.
For assay [2], the system named is Human papillomavirus type 1a E7 protein (residues 1-88). Put plainly: HPV1a E7 small-molecule binders, primary screen, biochemical, small-molecule microarray, residues 1-88, 635 nm (AID 1129). To be noted: small-molecule microarray binding, fluorescence 635 nm; higher = more signal.
In assay [3] the target is Focal adhesion kinase 1 (Homo sapiens) (UniProt Q05397). Put plainly: small-molecule microarray binders of FAK, primary screen, biochemical, 635/667 nm fluorescence, BSA, DTT (AID 1130).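 Note: composite of spot emission at 667 nm and signal to noise over triplicate slides.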 To be noted: PTK2 binding, 635 nm fluorescence, higher = more signal.
Focal adhesion kinase 1 (Homo sapiens), sequence (Q05397 whole entry, looked up): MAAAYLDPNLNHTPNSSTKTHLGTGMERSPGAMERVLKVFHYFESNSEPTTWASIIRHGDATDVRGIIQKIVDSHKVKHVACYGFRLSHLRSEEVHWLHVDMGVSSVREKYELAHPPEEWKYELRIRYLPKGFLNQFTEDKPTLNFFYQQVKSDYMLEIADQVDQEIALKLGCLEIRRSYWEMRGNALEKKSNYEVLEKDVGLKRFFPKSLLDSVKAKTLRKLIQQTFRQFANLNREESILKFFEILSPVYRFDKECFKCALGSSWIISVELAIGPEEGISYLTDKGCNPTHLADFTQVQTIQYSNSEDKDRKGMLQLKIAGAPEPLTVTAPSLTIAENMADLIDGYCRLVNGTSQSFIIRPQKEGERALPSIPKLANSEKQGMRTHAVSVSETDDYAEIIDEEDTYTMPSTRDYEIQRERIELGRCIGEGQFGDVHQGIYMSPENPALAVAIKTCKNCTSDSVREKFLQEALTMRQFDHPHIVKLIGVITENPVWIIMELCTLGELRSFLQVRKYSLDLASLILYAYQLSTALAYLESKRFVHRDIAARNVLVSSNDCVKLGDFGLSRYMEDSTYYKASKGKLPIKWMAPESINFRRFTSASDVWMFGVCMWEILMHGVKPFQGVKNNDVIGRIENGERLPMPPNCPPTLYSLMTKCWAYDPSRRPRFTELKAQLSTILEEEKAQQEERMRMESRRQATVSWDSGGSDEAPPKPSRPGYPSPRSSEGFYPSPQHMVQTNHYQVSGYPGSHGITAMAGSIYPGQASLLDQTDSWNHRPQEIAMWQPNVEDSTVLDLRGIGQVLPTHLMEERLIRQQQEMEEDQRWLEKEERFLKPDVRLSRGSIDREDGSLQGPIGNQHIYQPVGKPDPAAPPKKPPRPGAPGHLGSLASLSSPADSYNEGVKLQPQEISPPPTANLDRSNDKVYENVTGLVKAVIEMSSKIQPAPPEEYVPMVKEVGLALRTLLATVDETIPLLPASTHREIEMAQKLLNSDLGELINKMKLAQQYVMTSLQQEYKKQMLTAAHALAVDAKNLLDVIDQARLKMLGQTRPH
Assay [4] concerns Fibrinogen (Alexa647-labelled). The assay is described as follows: fibrinogen binders on compound microarrays, profiling panel, artefact control for SMM control-protein annotation, biochemical, small-molecule microarray, 635/667 nm fluorescence (AID 1131).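 Note: z-score merges 667 nm fluorescence with per-spot signal-to-noise over triplicate slides.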 The following applies: fibrinogen-A647 binding fluorescence, higher = more signal.
In assay [5] the target is Follistatin (Homo sapiens) (UniProt P19883). The assay is described as follows: follistatin binders on small-molecule microarrays, primary screen, biochemical, small-molecule microarray, 635/667 nm fluorescence (AID 1132). The following applies: FST binding, 635 nm fluorescence, higher = more signal.
Follistatin (Homo sapiens), sequence (P19883 whole entry, looked up): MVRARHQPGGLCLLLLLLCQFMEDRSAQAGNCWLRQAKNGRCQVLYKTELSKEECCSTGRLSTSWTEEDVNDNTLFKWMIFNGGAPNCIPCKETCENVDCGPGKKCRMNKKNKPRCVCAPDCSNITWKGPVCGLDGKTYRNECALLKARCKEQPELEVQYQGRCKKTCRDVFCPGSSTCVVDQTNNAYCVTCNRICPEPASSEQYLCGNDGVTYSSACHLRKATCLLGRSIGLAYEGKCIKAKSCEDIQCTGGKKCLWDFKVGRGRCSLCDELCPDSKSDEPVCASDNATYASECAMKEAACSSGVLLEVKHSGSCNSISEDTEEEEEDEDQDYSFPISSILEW
In assay [6] the target is Fibroblast growth factor 2 (Homo sapiens) (UniProt P09038). The assay is described as follows: FGF2 binders on small-molecule microarrays, primary screen, biochemical, small-molecule microarray, 635/667 nm fluorescence (AID 1133). To be noted: small-molecule microarray binding, FGF2, fluorescence 635/667; higher = more signal.
Fibroblast growth factor 2 (Homo sapiens), sequence (P09038 whole entry, looked up): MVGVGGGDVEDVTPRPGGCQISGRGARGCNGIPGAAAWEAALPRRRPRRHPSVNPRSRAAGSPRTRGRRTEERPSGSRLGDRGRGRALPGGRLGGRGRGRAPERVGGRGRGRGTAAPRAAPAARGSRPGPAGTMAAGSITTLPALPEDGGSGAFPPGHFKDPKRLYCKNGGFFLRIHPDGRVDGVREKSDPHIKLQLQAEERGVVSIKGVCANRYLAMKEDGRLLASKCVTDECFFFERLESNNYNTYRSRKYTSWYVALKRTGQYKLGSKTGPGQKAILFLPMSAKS
The nature of assay [7]: mitochondrial membrane potential change in A549 cells, profiling panel, cell-based, JC-1 fluorescence, basal, 24 h, 100 nL (AID 1138).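 Note: A549 lung adenocarcinoma cells under basal conditions with no added stimulus; test concentration not given here.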 The following applies: higher = more signal.
In assay [8] the test system is Lefty1. The assay is described as follows: Lefty1 binders on small-molecule microarrays, primary screen, biochemical, small-molecule microarray, 635/667 nm fluorescence (AID 1139). To be noted: small-molecule microarray binding, fluorescence 635/667; higher = more signal.
Assay [9] relates to wheat germ agglutinin (Triticum aestivum), Alexa647-labelled. Put plainly: wheat germ agglutinin binders on compound microarrays, profiling panel, artefact control for SMM control-protein annotation, biochemical, small-molecule microarray, 635/667 nm fluorescence (AID 1140).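 Note: score merges 667 nm feature emission with signal to noise over triplicate slides.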 To be noted: WGA-A647 binding, 635 nm fluorescence, higher = more signal.
The target in assay [10] is Luciferin 4-monooxygenase (Photinus pyralis) (UniProt P08659). Put plainly: firefly luciferase enzyme inhibitors, primary screen, biochemical, luminescence, purified enzyme, 2006 set (AID 1141).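 Note: cell-free assay with purified firefly luciferase at 100 ng per well in PBS; test concentration not given here.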 The following applies: SteadyGlo luminescence, 30 min, higher = more signal, called active from +8 up or from −8 down.
Luciferin 4-monooxygenase (Photinus pyralis), sequence (P08659 whole entry, looked up): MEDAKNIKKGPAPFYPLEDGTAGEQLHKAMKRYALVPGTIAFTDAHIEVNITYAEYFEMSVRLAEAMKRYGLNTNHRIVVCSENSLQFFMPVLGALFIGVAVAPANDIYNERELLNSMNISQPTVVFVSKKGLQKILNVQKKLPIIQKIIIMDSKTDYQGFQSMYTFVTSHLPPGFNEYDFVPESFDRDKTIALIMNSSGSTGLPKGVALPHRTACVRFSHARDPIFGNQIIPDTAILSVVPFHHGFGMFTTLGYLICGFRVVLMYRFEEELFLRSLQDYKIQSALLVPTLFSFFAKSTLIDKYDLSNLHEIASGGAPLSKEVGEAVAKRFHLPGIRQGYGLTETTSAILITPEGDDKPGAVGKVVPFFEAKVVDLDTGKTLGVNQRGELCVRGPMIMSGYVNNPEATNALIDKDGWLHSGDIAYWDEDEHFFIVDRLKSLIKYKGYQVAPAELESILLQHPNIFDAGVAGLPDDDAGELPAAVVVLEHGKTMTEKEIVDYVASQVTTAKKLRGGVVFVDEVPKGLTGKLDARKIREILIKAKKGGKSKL

Activity calls are given as the source filed them.

With `CCCNC(=O)[C@@]1(Sc2ccc(C)cc2)CC(=O)N(Cc2ccccc2Cl)[C@@H]1c1ccc(CO)cc1I`, the composite z-score in assay [1] is 0.977; in assay [2], -0.157; in [3], 0.313; in assay [4], 0.22; in assay [5], -0.328; in assay [6], -1.08. Moreover, the composite z-score in assay [8] was -0.896; in assay [9], 0.202. Further, the z-score in assay [7] is 0.685; in [10] it was 0.718 (inactive).

For the molecule `CC(C)NC(=O)[C@@H]1c2ccccc2C(=O)N(Cc2ccccc2C(F)(F)F)[C@H]1c1ccc(CO)cc1`, the composite z-score is -0.403 in assay [1]; -0.358 in [2]; -0.156 in assay [3]; -0.55 in assay [4]; 0.471 in [5]; 0.232 in [6]. Further, the composite z-score in [8] was -1.5; in [9], 0.145. Also, the z-score is -0.18 in assay [7] and 0.681 (inactive) in assay [10].

`C=C(CCCC)C(=O)CC[C@H](OC(=O)c1ccccc1-c1ccccc1C(=O)O)c1ccc(OCCO)cc1`: the composite z-score was 0.321 in assay [1]; 0.632 in assay [2]; -0.0609 in assay [3]; 0.0905 in [4]; 0.571 in assay [5]; 1.26 in assay [6]. Further, the values for the composite z-score in assay [8] and in assay [9] were 1.1 and 0.708, respectively. In addition, the z-score in assay [7] is 0.128; in assay [10] it was -1.95 (inactive).

Turning to `C=CCNC(=O)[C@@H]1[C@H]2C(=O)O[C@H](c3ccccc3)[C@H](c3ccccc3)N2[C@H](c2ccc(OCCO)cc2)[C@@]12C(=O)Nc1ccc(C#CC3(O)CCCCCC3)cc12`, the composite z-score in [1] is 2.64; in [2] it was 1.18; in [3] it was 0.245; in assay [4], 0.891; in [5] it was 1.34; in [6], 0.755. For the same molecule, the composite z-score worked out at 0.497 in assay [8] and 1.04 in assay [9]. For the same molecule, the z-score is -1.21 in assay [7] and -0.467 (inactive) in [10].

`C=C(C)[C@@H]1CC=C(C(O)C2C=CC3C(=O)N(c4ccccc4)C(=O)C3N2Nc2ccc([N+](=O)[O-])cc2)CC1` (stereo not given in full): the composite z-score in assay [1] was 0.594; in assay [2], 1.27; in assay [3], 0.0881; in assay [4], 0.995; in assay [5], 1.15; in assay [6], 0.269. Besides, the results for the composite z-score in [8] and in assay [9] were 1.41 and 0.963, respectively. In addition, the results for the z-score in assay [7] and in [10] were -1.55 and 0.158 (inactive), respectively.

Take `CCCC[C@H]1OB(O)C[C@H]2C1=C(COc1ccccc1)C[C@H]1C(=O)C=CC(=O)[C@H]12`: the composite z-score in [1] was 0.219; in [2], 0.398; in assay [3] it was 0.628; in [4], 0.951; in assay [5], 1.06; in assay [6], 0.696. In addition, the composite z-score in assay [8] was determined as 1; in assay [9], 0.22. Also, the z-score in assay [7] is 1.04; in assay [10], -2.36 (inactive).

As to `[N-]=[N+]=Nc1ccccc1C[C@@]1(C(=O)NCc2ccccc2)N=C(c2ccc(OCCCO)cc2)O[C@@H]1c1ccccc1N=[N+]=[N-]`, the composite z-score in assay [1] was determined as 1.27; in assay [2] it was 1.17; in [3], 0.268; in assay [4] it was 0.664; in [5] it was 1.32; in assay [6], 0.32. Besides, the composite z-score in [8] is -0.0327; in assay [9] it was 1.03. The z-score in [7] was 0.197; in assay [10], -2.56 (inactive).

For the molecule `C[N+](C)(C)CCCC[C@@H]1NC(=O)[C@@H]2C[C@H](C(=O)NCc3ccc(F)cc3)[C@H](c3ccc(O)cc3)N2C1=O`, the composite z-score in assay [1] was 0.928; in assay [2] it was -0.321; in assay [3] it was 0.951; in assay [4], -0.965; in assay [5] it was 1.34; in assay [6], 1.6. Besides, the composite z-score in assay [8] was 0.0338; in assay [9] it was -0.3. Also, the z-score is 0.526 in assay [7] and -0.41 (inactive) in assay [10].

Regarding `COCCOC(=O)N1C(=O)[C@@]2(c3cc(C#CCC(C(=O)OC)C(=O)OC)ccc31)[C@H](C(=O)Nc1nc3ccccc3s1)[C@H]1C(=O)O[C@H](c3ccccc3)[C@H](c3ccccc3)N1[C@@H]2c1ccc(O)cc1`, the composite z-score in assay [1] was determined as 0.777; in [2], 1.21; in assay [3], 0.235; in assay [4] it was 0.461; in assay [5], 1.3; in [6], 1.46. Moreover, the composite z-score in [8] is 1.29; in assay [9] it was 0.762. The z-score in assay [7] was -2.26; in [10], 0.258 (inactive).

As for `CN(C)CCCCNC(=O)[C@H]1C[C@H]2C(=O)N3CCC[C@H]3C(=O)N2[C@H]1c1cccc(OCCO)c1`, the composite z-score in assay [1] turned out to be 1.96; in [2] it was 0.74; in assay [3], 1.02; in assay [4], 0.311; in assay [5], 1.21; in [6], 0.382. Besides, the composite z-score is 0.365 in [8] and 1.15 in [9]. Besides, the z-score in assay [7] is -0.159; in assay [10], 0.83 (inactive).

Regarding `CN1C(=O)C2C(C3CC3)C=C3CN(Cc4cccc(Cl)c4)[C@@H]([C@@H](O)Cc4ccccc4)C3C2C1=O` (stereo not given in full), the composite z-score is 0.162 in assay [1]; 1.18 in assay [2]; 1.09 in [3]; 0.862 in [4]; 0.662 in [5]; 0.845 in [6]. In addition, the composite z-score came to 1.45 in assay [8] and 0.344 in assay [9]. Further, the z-score was 1.35 in assay [7] and -0.785 (inactive) in assay [10].

For the molecule `COC(=O)[C@@]1(Cc2ccc(F)cc2)[C@H]2c3cc(C(=O)N(C)C)n(C)c3C[C@H]2CN1C(=O)c1ccccc1`, the composite z-score is 2.58 in assay [1]; 0.372 in assay [2]; 0.154 in assay [3]; -0.0862 in [4]; -0.524 in assay [5]; 0.263 in assay [6]. The composite z-score in [8] was -0.795; in assay [9], 0.229. Further, the z-score in assay [7] is 0.239; in [10], 0.053 (inactive).

Regarding `C=CCOC(=O)[C@H]1[C@@H]2C(=O)O[C@@H](c3ccccc3)[C@@H](c3ccccc3)N2[C@@H](c2ccc(OCCOC(=O)[C@H]3C[C@H]4C(=O)N[C@@H](CC(C)C)C(=O)N4[C@H]3c3ccc(O)cc3)cc2)[C@]12C(=O)Nc1ccccc12`, the composite z-score in assay [1] stood at 0.1; in assay [2], 1.26; in assay [3], 0.66; in assay [4], 0.8; in assay [5] it was 1.36; in assay [6], 1.79. For the same molecule, the composite z-score in assay [8] is 1.39; in [9] it was 0.624. Moreover, the z-score in [7] is -1.48; in assay [10], -0.782 (inactive).

Take `CCCC#C[Si](O[C@H](CC)c1cn(Cc2ccccc2)nn1)(C(C)C)C(C)C`: the composite z-score in [1] was 0.738; in [2] it was 0.209; in assay [3] it was 0.0116; in assay [4] it was 0.903; in assay [5], 1.01; in assay [6] it was 0.525. Also, the composite z-score was determined as 0.828 in assay [8] and 0.143 in assay [9]. Besides, the z-score in assay [7] was -0.0817; in [10] it was -0.403 (inactive).

Regarding `C=CCC(OC(C)=O)[C@@H]1[C@@H](N(Cc2cccc3ccccc23)C(=O)Cc2ccc(OC)cc2)c2cc(OCCCO)ccc2N1C(=O)c1ccc2ccccc2c1` (stereo not given in full), the composite z-score was -0.185 in assay [1]; -0.322 in assay [2]; 0.321 in assay [3]; 0.475 in assay [4]; 0.792 in assay [5]; -0.0926 in assay [6]. Moreover, the composite z-score is 0.143 in assay [8] and 0.453 in [9]. In addition, the z-score in assay [7] was 0.0343; in assay [10] it was 0.851 (inactive).

As to `CN(C)CCCNC(=O)[C@@]1(Cc2ccccc2I)c2ccccc2C(=O)N(C2CCCCC2)[C@H]1c1ccc(CO)cc1`, the composite z-score in assay [1] came out at 0.743; in [2], 1.2; in [3] it was 0.732; in assay [4], 1.01; in assay [5], 0.872; in assay [6], 0.156. Moreover, the composite z-score in [8] was 0.27; in [9], 1.2. Moreover, the z-score in assay [7] was -1.42; in assay [10] it was 0.371 (inactive).

For `COc1ccc([Si](C)(C)[C@H]2[C@H](CC(=O)N3Cc4ccccc4C[C@H]3CO)O[C@@]3(C(=O)N(C)c4c(Br)cc(C)cc43)[C@@H]2C)cc1`, the composite z-score turned out to be 0.533 in assay [1]; 0.777 in assay [2]; 0.172 in assay [3]; 0.636 in assay [4]; 1.34 in assay [5]; 1.24 in assay [6]. The results for the composite z-score in [8] and in assay [9] were 1.58 and 0.655, respectively. Further, the z-score in assay [7] is -0.224; in assay [10], -0.0165 (inactive).

For the origin of these results see PubChem BioAssay.
